Bioassay records deposited in PubChem by National Center for Advancing Translational Sciences (NCATS).
rTrxR1 inhibitor – qHTS Assay for Inhibitors of Mammalian Selenoprotein Thioredoxin Reductase 1 (TrxR1): qHTS. Thioredoxin reductase 1, cytoplasmic (Rattus norvegicus), O89049. recombinant rTrxR1, NADPH fluorescence consumption, selenite substrate. Potency, µM (titrated, usually from 114 µM), without a hit: top-dose activity change, negative = inhibition, most hits filed as inhibitors. hit rate 1% among 390,000. AID 588453, 2011; further: potency means the concentration at half of the fitted maximal effect; on the % scale 0 is the no-effect control and ±100 the full control effect; nearly all actives have a fitted effect of over 65% in size
Target sequence (O89049 whole entry, looked up): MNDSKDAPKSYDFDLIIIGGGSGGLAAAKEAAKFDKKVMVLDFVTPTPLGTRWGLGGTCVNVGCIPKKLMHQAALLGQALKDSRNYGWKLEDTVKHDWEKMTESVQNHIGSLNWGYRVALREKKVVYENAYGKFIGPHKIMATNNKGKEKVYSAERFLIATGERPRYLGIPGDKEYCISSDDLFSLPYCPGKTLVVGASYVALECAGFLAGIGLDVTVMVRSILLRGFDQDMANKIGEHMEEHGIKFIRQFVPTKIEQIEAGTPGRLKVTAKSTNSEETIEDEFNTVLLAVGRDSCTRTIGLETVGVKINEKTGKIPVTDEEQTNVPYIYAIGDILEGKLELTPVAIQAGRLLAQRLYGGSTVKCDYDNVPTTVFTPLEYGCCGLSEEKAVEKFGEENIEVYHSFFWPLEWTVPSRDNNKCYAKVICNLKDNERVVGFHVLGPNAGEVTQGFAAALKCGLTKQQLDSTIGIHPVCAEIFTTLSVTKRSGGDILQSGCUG
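Rat TrxR1 (90 nM in the dispensed reagent) was pre-reduced with 400 uM NADPH for 5 min at room temperature, then incubated with compound for 15 min. After 400 uM selenite was added, NADPH fluorescence (Ex 340/Em 450 nm) was followed for 8 min.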
TrxR1 substrate – qHTS Assay for Substrates of Mammalian Selenoprotein Thioredoxin Reductase 1 (TrxR1): qHTS; hit rate 0.01% among 390,000; purified TrxR1 substrate turnover, NADPH consumption readout; Potency, µM (top dose mostly 114 µM), without a hit: at the top dose activity change, negative = substrate turnover; further: potency means the concentration at half of the fitted maximal effect; on the % scale 0 is the no-effect control and ±100 the full control effect; nearly all actives have a fitted effect of over 50% in size
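Rat TrxR1, dispensed at 90 nM, was prereduced with 400 uM NADPH (final) for 5 min at ~22 deg C, then incubated with compound 15 min before 400 uM selenite. A first-read NADPH fluorescence drop versus no-compound background flagged substrates.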
Giardia kill – Small Molecules that selectively kill Giardia lamblia: qHTS; hit rate 0.15% among 340,000; AID 540267, 2011; activity change, % at 7.66 µM, hits read low; Giardia lamblia trophozoite viability; in the data active means activity change below about -80%; inconclusive means between about -30% and that limit;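 further: parasites exposed to compound for two days anaerobically before the ATP read; on the % scale 0 is the no-effect control and ±100 the full control effect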
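Giardia trophozoites, 100 cells per well, were exposed to compounds for 48 hrs at 37 deg C under anaerobic conditions; viability was then read as ATP content by bioluminescence after 15-30 min at room temperature.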
IL-2 act – qHTS of IL-2 Activators; hit rate 0.065% among 360,000; AID 652025, 2013; IL-2 activation reporter assay, cell-based qHTS; stimulated with anti-CD3/CD4/CD28 beads; in transgenic mouse T cells; activation, % (series mostly up to about 46 µM); in the data active means activation above about 50%; inconclusive means mostly about 30% to 49%; further: 0% is about no effect
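Unstimulated transgenic mouse T cells, 750 per well, received compound and, after 60 minutes, anti-CD3/anti-CD4 bead plus anti-CD28 stimulation. EGFP and DsRed were quantified after 18 hours.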
BRCA1 expr up – qHTS Assay to Identify Small Molecule Activators of BRCA1 Expression | MCF7-BRCA1-FFLuc reporter, luminescence, 48 h; response scale: scaled: vehicle 0%, 10 µM genistein 100% | Potency, µM (titrated, usually from 46.1 µM), inactives show at the highest dose activation, hits mostly activators | hit rate 1.1% among 380,000 | AID 624202, 2012; further: potency means the concentration at half of the fitted maximal effect; nearly all actives have a fitted effect of over 80% in size
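Quantitative HTS in MCF7 cells stably reporting BRCA1 expression via firefly luciferase. Compound treatment lasts 48 h at 37 °C in phenol-red free MEM. Activation is expressed relative to genistein at 10 microM and DMSO.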
mIDH1 inhibitor – qHTS for Inhibitors of mutant isocitrate dehydrogenase 1 (IDH1): qHTS; Potency, µM (titrated, usually from 76.6 µM), inactives show at the top dose activity change, negative = inhibition, most hits filed as inhibitors; AID 602179, 2012; hit rate 0.093% among 390,000; IDH1-R132H enzyme, NADPH consumption, diaphorase/resazurin fluorescence; Isocitrate dehydrogenase [NADP] cytoplasmic (Homo sapiens), O75874; further: potency means the concentration at half of the fitted maximal effect; on the % scale 0 is the no-effect control and ±100 the full control effect; nearly all actives have a fitted effect of over 65% in size
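IDH1-R132H (0.5 ug/mL) preincubated 30 min with compound, then NADPH (0.016 mM) and alpha-KG (2 mM) added; 80 min at RT, pH 7.5. Remaining NADPH coupled via diaphorase/resazurin to fluorescence (540/590 nm); concentration-response curves normalized to no-enzyme control.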
Active calls of the source: *; i = inactive; ? = inconclusive; / = not tested or not shown; [ ] = dose if it differs, or a comment. An excerpt weighted towards active compounds, which were near 2.2% of everything screened. Unless noted, the call rests on the fitted dose curve; in most records, active means well fitted curve in the direction sought with a large enough effect; inconclusive means small, poorly fitted or top-dose-only effect, or another doubt; inactive means no such curve, though single readings can be large; an effect the other way counts as inactive or inconclusive.

SMILES	rTrxR1 inhibitor	TrxR1 substrate	Giardia kill	IL-2 act	BRCA1 expr up	mIDH1 inhibitor
Cc1ccccc1/C=N/Nc1ccnc2cc(Cl)ccc12	-2%	2%	?	-1	-84%	-2%
CCOC(=O)c1[nH]c2ccccc2c1N=CN(C)C	?	12%	2	0	11%	8%
Nc1ccc(-c2ccc(C(=O)O)s2)cn1	16µM*	i	10	-1	57%	-1%
CCCOc1cccc(C(=O)Nc2ccc3c(c2)OCCO3)c1	20%	-5%	?	-1	7.9µM*	-7%
O=C(NC1CCC1)C1CCC(=O)N(Cc2cccc(F)c2)C1 (configuration not stated)	9%	2%	2	-1	0%	5%
O=c1cc(-c2ccc(O)cc2)oc2ccc(O)cc12	28%	0%	-12	-1	2.8µM*	0%
CC(=O)c1ccc(NC(=O)C2(c3ccccc3)CC2(Cl)Cl)cc1 (configuration not stated)	13%[57.1 µM]	2%[57.1 µM]	7	0	10µM*	6%
CCn1c2ccccc2c2nnc(SC3CCOC3=O)nc21 (configuration not stated)	-4%	-2%	6	/	2%	/
Cc1n[nH]c(C)c1S(=O)(=O)N(CC(=O)NCc1ccccc1Cl)c1ccc(C(C)C)cc1	-1%	-11%	/	/	-36%	-23%
CC(Sc1ncnc2sc(-c3ccccc3)cc12)C(N)=O (configuration not stated)	13%	5%	-29	-5	10µM*	0%
Cc1ccc(S(=O)(=O)/C(C#N)=C/c2c(N3CCC(C(N)=O)CC3)nc3c(C)cccn3c2=O)cc1	-7%	-5%	8	-2	6%	?
COc1ccccc1CCNC(=O)Cc1c(C)c2c(cc(C)c3c(C)coc32)oc1=O	27%	19%	/	/	/	-9%
Cc1ccc(-n2ncc3c(NCc4cccnc4)ncnc32)c(C)c1	17%	8%	-1	-2	-33%	-4%
Cc1cc(C)nc(Sc2ncnc(N)c2[N+](=O)[O-])n1	11µM*	6%[57.1 µM]	5	0	-86%	1%
CCOC(=O)c1c(C)[nH]c(N=Nc2ccc(C)cc2)c1C	-34%[57.1 µM]	3%[57.1 µM]	-12	0	?	1%
Cc1ccc(S(=O)(=O)/N=C2/NC(=O)/C(=C/c3ccc(Br)o3)S2)cc1	28µM*	-8%	-8	0	-24%	-1%
COC(=O)c1ccc(COC(=O)c2ccc(N(C)C)cc2)cc1	16%	-1%	-10	-4	5µM*	1%
O=C(Nc1nnc(Cc2ccc(Cl)cc2)s1)C1CCN(C(=O)c2ccco2)CC1	?	-4%	-25	/	-2%	/
Cc1nn(-c2ccccc2)c(/N=C/c2ccccc2O)c1-c1ccccc1	27%	4%	-16	-2	13µM*	0%
Brc1ccc(/C=C2\C=Cc3ccccc32)cc1	32µM*	1%	/	/	-1%	/
CN(C)c1ccc(N=Nc2ccnc3ccccc23)cc1	7%	-2%	/	/	17%	/
COc1ccc(-c2nc3c(=O)n(C)c(=O)nc-3n(C)n2)cc1	?	?	-99*	/	-78%	/
Cc1ccc(-c2noc(-c3ccc(N4CCCCC4)c([N+](=O)[O-])c3)n2)cc1	-10%	-17%	/	/	0%	-3%
Cc1cc(O)c(C(=O)/C=C/c2cccc([N+](=O)[O-])c2)c(=O)o1	-29%	-2%	-3	-3	-28%	-1%
CS(=O)(=O)c1ccc(C(=O)OCC(=O)NCc2cccs2)cc1[N+](=O)[O-]	1.8µM*	10%[57.1 µM]	5	-1	-97%	-13%
SMILES	rTrxR1 inhibitor	TrxR1 substrate	Giardia kill	IL-2 act	BRCA1 expr up	mIDH1 inhibitor
Cc1ccc(Nc2nnns2)cc1	-17%	-3%	-16	-1	-13%	-1%
COc1ccc(/C=C/C(=O)NCC2COc3ccccc3O2)c(OC)c1 (configuration not stated)	43%[57.1 µM]	-10%[57.1 µM]	-4	-3	65%	4%
Cc1ncc([N+](=O)[O-])n1CCOC(=O)Nc1ccc(Cl)c(Cl)c1	9%	2%	-90*	-4	-25%	5%
CC(=O)NCc1ccc(C(=O)CSc2nnc(-c3ccncc3)n2Cc2ccccc2)o1	16µM*	-1%	-12	-1	-28%	6%
Cc1cc(C(=O)COc2cccnc2[N+](=O)[O-])c(C)n1-c1ccccc1	-3%[57.1 µM]	4%[57.1 µM]	-89*	-2	-41%	20%
N#Cc1cc2ccccc2nc1N	34%[57.1 µM]	42%[57.1 µM]	5	-3	14%	14%
O=C(c1ccco1)N1CCn2c1nc1ccccc12	17%	3%	0	1	7.1µM*	1%
COc1ccc(NC(=O)CCS(=O)(=O)c2nc(-c3cccs3)cc(C(F)(F)F)n2)cc1OC	25µM*	-5%[2.29 µM]	/	/	/	14%
O=C(O)c1ccccc1N/N=C/c1c(Sc2nnnn2-c2ccccc2)nc2ccccn2c1=O	?	-8%	-6	15	8%	-19%
CCOc1ccc(N(CC(=O)Nc2cc(C)cc(C)c2)S(C)(=O)=O)cc1	3%	-6%	-2	2	13µM*	5%
NCCCn1c(C(=O)c2ccc(Cl)cc2)c2ccc([N+](=O)[O-])cc2[n+]1[O-]	-16%[57.1 µM]	5%	?	0	-75%	-2%
CCc1ccc(S(=O)(=O)c2cn(C)c3cc(N4CCCCC4C)c(F)cc3c2=O)cc1 (configuration not stated)	25%	37%	/	/	/	-9%
Cc1ccc(OCC(=O)Nc2nnc(C3CCCO3)s2)c(Br)c1 (configuration not stated)	31%[57.1 µM]	5%[57.1 µM]	-23	0	-15%	-1%
S=C(NCc1ccccn1)Nc1ccc(Br)cc1Cl	16%[57.1 µM]	2%[57.1 µM]	2	3	11µM*	-8%
COc1ccc(Cl)cc1-n1nnc(-c2nc(-c3ccccc3)no2)c1C	28%[57.1 µM]	8%[57.1 µM]	/	/	/	20%
O=C(Nc1ccc2c(c1)OCO2)c1ccc2sc([C@@H]3O[C@H](CO)[C@@H](O)[C@H]3O)nc2c1	/	/	/	1	3.2µM*	/
O=C(CCCN1C(=O)/C(=C\c2cccs2)SC1=S)Nc1ccc(C(=O)O)cc1	-21%	79µM*	-11	-1	-29%	-4%
C=CCN1C(=O)/C(=C2/Sc3ccc(OC)cc3N2CC)SC1=S	36%	-1%	1	189*	-6%	-3%
COC(=O)N1C(=O)[C@](c2ccccc2)(C2CCCC2)N1C(=O)OC	?	13%[57.1 µM]	9	0	4%	0%
CC1(C)Cc2c(C#N)c(OCC(=O)c3ccccc3)nc(-c3ccoc3)c2CO1	50µM*	-4%	-8	1	-11%	-3%
